High-throughput results deposited in PubChem BioAssay by National Center for Advancing Translational Sciences (NCATS).
HP1b binding inh: inhibitors of HP1-beta chromodomain binding to methylated histone tails; Potency, µM (series often up to 114 µM), without a hit: top-dose activity change, negative = inhibition, usual class: inhibitors; P83916; AlphaScreen HP1-beta / biotin-H3K9me3 peptide binding; 0.56% of 390,000 active; AID 540317; further: potency means the concentration at half of the fitted maximal effect; nearly all actives have a fitted effect of over 70% in size
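AlphaScreen: HP1-beta (50 nM) preformed 30 min with biotin-H3(1-18)K9me3 peptide (50 nM) in PBS pH 7.4, 0.01% Tween-20. Compound added for 30 min at RT, then streptavidin donor/nickel chelate acceptor beads (10 ug/mL) for 30 min.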
Six1-Eya2 inh: blocks human Six1 binding to Eya2; Q15475+O00167; AlphaScreen GST-Six1/His-Eya2 binding, biochemical; active compounds read low; activity change, % (test concentration not listed); 0.56% of 360,000 active; AID 651725; in the data active means activity change below about -65%; inconclusive means mostly about -30% to -63%; further: on the % scale 0 is the no-effect control and ±100 the full control effect
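Compounds are tested against tagged Six1 and Eya2 proteins bridged by glutathione donor and nickel acceptor beads; after a one-hour incubation at 37 °C without light, AlphaScreen emission is recorded.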
TDP1 block: blocks human tyrosyl-DNA phosphodiesterase 1 | AID 485290 | Potency, µM (top dose mostly 130 µM), without a hit: at the highest dose activity change, negative = inhibition, usual class: inhibitors | Q9NUW8 | recombinant TDP1, AlphaScreen DNA substrate cleavage | 0.28% of 350,000 active; further: potency means the concentration at half of the fitted maximal effect; on the % scale 0 is the no-effect control and ±100 the full control effect; nearly all actives have a fitted effect of over 40% in size
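Here, a 5' biotin and 3' phosphotyrosine-FITC DNA oligonucleotide reports Tdp1 activity: intact substrate bridges AlphaScreen beads, while cleavage leaves a 3' phosphate and drops signal. All incubations at room temperature.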
JMJD2A Tudor: blocks the human JMJD2A Tudor domain; AlphaScreen JMJD2A-Tudor / H3K4me3 peptide binding; Potency, µM (top dose mostly 114 µM), without a hit: at the highest dose activity change, negative = inhibition, most hits filed as inhibitors; 4.4% of 390,000 active; O75164; further: potency means the concentration at half of the fitted maximal effect; on the % scale 0 is the no-effect control and ±100 the full control effect; nearly all actives have a fitted effect of over 50% in size
BAZ2B inh: BAZ2B (human) inhibition. AlphaScreen BAZ2B-H3K14Ac peptide displacement. Potency, µM (titrated, usually from 114 µM), for the others: top-dose activity change, negative = inhibition, actives largely listed as inhibitors. 4.4% of 360,000 active; further: potency means the concentration at half of the fitted maximal effect; on the % scale 0 is the no-effect control and ±100 the full control effect; nearly all actives have a fitted effect of over 60% in size
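AlphaScreen displacement: compounds (up to 110uM) incubated 30 min at room temperature with a preformed 50 nM BAZ2B/50 nM biotinylated H3K14Ac peptide complex in PBS pH 7.4 with Tween-20. Donor and acceptor beads at 10 ug/mL final added, 20 min light-protected before reading.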
CtBP-E1A blk: inhibitors of CtBP/E1A interaction; AlphaScreen GST-E1A/His-CtBP binding, 1536-well; active compounds read low; activity change, % (test concentration not listed); 0.49% of 340,000 active; AID 651724; in the data active means activity change below about -65%; inconclusive means mostly about -30% to -63%; further: on the % scale 0 is the no-effect control and ±100 the full control effect
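In 5 uL wells, 23 nL compound meets equimolar GST-E1A and His-CtBP (5X stock 125 nM each) for 2 h, 37 °C. Beads (5X, 50 ug/mL) then 1 h, 37 °C, dark.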
Active calls of the source: *; ? = inconclusive; · = no result given; ! = a repeat was not active; [ ] = remark or other dose. A selection: hits, their analogues and other compounds. The true share with any hit is near 5.3%. Unless noted, the call rests on the fitted dose curve; in most records, active means well fitted inhibition curve with a large enough effect; inconclusive means small, poorly fitted or top-dose-only effect; inactive means no such curve, though single readings can be large or run the other way.

SMILES | HP1b binding inh | Six1-Eya2 inh | TDP1 block | JMJD2A Tudor | BAZ2B inh | CtBP-E1A blk
CC1(C)S[C@@H]2[C@H](NC(=O)Cc3ccccc3)C(=O)N2[C@@H]1C(=O)O | · | · | -4% | · | · | ·
OCCN(Cc1ccccc1)Cc1ccccc1F | 45µM* | -9 | -4% | 1.8µM* | 25µM* | -6
CCc1ccccc1NC(=O)C1=C(C)C(=O)OC12CCCCCC2 | -4% | · | 6% | -22% | 4% | ·
Cc1ccc(C)c(N2CCN(c3nc4ccccc4c4nc(CCn5nc(C)cc5C)nn34)CC2)c1 | 34% | · | -3% | -9% | 0% | ·
N#Cc1c(NC(=O)CSc2nnc(-c3ccco3)n2-c2ccccc2)sc2c1CCC2 | 10% | -1 | -2% | -15% | -28% | 0
Clc1ccccc1CN1CCN(/N=C/c2ccncc2)CC1 | -6% | -8 | -2% | ? | 45µM* | -10
O=[N+]([O-])c1ccccc1N/N=C1\CC2CC=CC12 (stereo not drawn) | 18µM* | ? | 10% | 40µM* | 13µM* | ·
CC1(C)SC2C(C(=O)O)N=C(Cc3ccccc3)N2C1C(=O)O (stereo not drawn) | 71% | -81* | · | ? | · | -84*
Cc1ccccc1CN1CCN(S(=O)(=O)c2ccc(Cl)s2)CC1 | 111% | 7 | -6% | 47% | 12% | 24
N#C/C(=C\c1ccc(OCc2ccc(Cl)cc2)cc1)C(=O)Nc1cccc(C(=O)O)c1 | 10% | -7 | 35µM* | ? | 56µM* | 13
CCN(CC)c1ccc(/C=N/Nc2nc3ccccc3[nH]2)cc1 | ? | -22 | 12% | 56µM* | 10µM* | ·
CCOc1ccccc1NC(=O)CSc1nccn1-c1ccccc1 | -21% | -4 | 10% | -33% | 50µM* | 1
CCCN(CCC)CCNC(=O)c1cc2c(=O)oc3ccc(C)cc3c2s1 | 8% | · | 0% | -25% | -12% | ·
O=[N+]([O-])c1ccc2nonc2c1Nc1cccc(F)c1 | -21% | ? | · | ? | ? | -9
O=C1/C(=C/c2ccc(O)c(O)c2)Oc2ccccc21 | · | · | 21% | · | · | ·
COc1cc(OC)c(OC)cc1CNCc1ccc2c(c1)OCO2 | 8% | 0 | 6% | 50µM* | -29% | ·
COc1ccc(CN(Cc2ccccc2)C(=O)c2ccccc2O)cc1COc1ccc(NC(C)=O)cc1 | · | · | -13% | ? | · | ·
O=C1[C@H]2[C@H]3[C@H](O)[C@H](O)C/C(=N/OC[C@@H](O)COCc4ccco4)[C@H]3CC[C@@H]2C(=O)N1c1cccc(Oc2ccccc2)c1 | · | · | 6%[21 µM] | · | · | ·
Cc1ccc(NC(=O)CN2CCN(C(=O)c3ccco3)CC2)cc1S(=O)(=O)N(C)C | ? | -1 | · | 6.3µM* | · | 2
S=C(Nc1ccccn1)c1ccccn1 | 13µM* | -92* | 8% | 5µM* | 10µM* | -89*
Cc1ccc(S(=O)(=O)N2[C@@H](c3ccc(Cl)cc3)C(C(=O)O)=CC[C@H]2c2ccc(C(C)C)cc2)cc1 | 15% | -1 | 2% | -18% | 79µM* | -1
CSC1=N/C(=C\c2ccc(C)cc2)C(=O)S1 | 113% | -1 | -3% | 38% | 39% | 3
COc1cccc(Cn2ncc3c4sc(S(C)=O)cc4n(C)c3c2=O)c1 (stereo not drawn) | · | · | 2% | ? | · | ·
COc1ccc(S(=O)(=O)Nc2cc3c(cc2NCc2ccccc2)n(C)c(=O)n3C)cc1 | 2% | · | 5% | 50µM* | 45µM* | ·
O=C(Nc1cc(Cl)cc(Cl)c1)c1ccc(F)c(S(=O)(=O)N2CCCCCC2)c1 | 52% | · | 0% | -13% | -2% | ·
SMILES | HP1b binding inh | Six1-Eya2 inh | TDP1 block | JMJD2A Tudor | BAZ2B inh | CtBP-E1A blk
COc1cc(C(=O)Nc2nc3c(s2)Cc2c(Br)ccc(OC)c2-3)cc(OC)c1OC | 16% | · | 3% | -26% | -3% | ·
COc1ccc2c(c1)c1ccc3c(c1n2C)C(=O)C=CC3=O | 6.3µM* | -69* | 6% | 40µM* | ? | ·
Cc1ccc(NS(=O)(=O)c2ccc3c(c2)N(C)CCO3)cc1C | · | · | 5% | ? | · | ·
O=C(NC(=S)N1CCN(C2CCCCC2)CC1)c1ccccc1 | -11% | -2 | 3% | -17% | -24% | 0
Cn1c(CSc2nc3ccccc3s2)n[nH]c1=S | -27% | -1 | 3% | 32µM* | 10% | -1
Cc1n[nH]c(C)c1CCC(=O)N/N=C/c1c(C)[nH]c2ccccc12 | 27% | 3 | 6% | -17% | ? | -3
Cc1cccc(CC(=O)Nc2cccc(-c3nc4cccnc4s3)c2)c1 | 71% | · | 0% | -14% | 0% | ·
N[C@@H](C(=O)O)c1ccc(C(=O)O)c(C(=O)O)c1 | · | · | 40µM*! | · | · | ·
COc1cc(C(=O)Nc2ccc(NC(=O)c3ccccc3)nc2)cc(OC)c1OC | 22% | -12 | 3% | -6% | ? | -2
COC(=O)c1ccccc1NC(=O)N1CCC(N2CCN(Cc3ccc(F)cc3)C(=O)C2=O)CC1 | -3% | · | 6% | -15% | -3% | ·
O=C(Cc1csc(N2CCOCC2)n1)N/N=C/c1ccc(O)c(O)c1O | 16µM* | -73* | ? | 10µM* | · | ?
Cc1ccc(NC(=O)CSc2nc(C3CCCC3)nc3c2c(=O)n(C)c(=O)n3C)c(C)c1 | 14%[57 µM] | · | 0% | -11% | 2% | ·
CCOC(=O)c1cc(-c2ccc(OC)cc2)n(CCC(=O)Nc2ccccc2OC)c1C | 28% | · | 12% | 28µM* | 79µM* | ·
O=c1cc(-c2ccc(O)cc2)oc2ccc3ccccc3c12 | 20% | -6 | 32µM* | -33% | -3% | -6
Cc1cc(O)c(CN(C)C)c2c1C(=O)/C(=C/c1ccco1)O2 | -9% | -11 | · | -26% | -22% | 9
CCn1c(SCC(=O)Nc2cc(OC)ccc2OC)nc2c(c1=O)SCC2 | -19% | -14 | 4% | ? | 79µM* | 11
CC(C)C(=O)Nc1ccccc1C(=O)OCc1cc(=O)n2nc(C3CC3)sc2n1 | 38% | · | 6% | 4% | -14% | ·
Cc1ccsc1/C=N/NC(=O)c1ccccn1 | 43% | -26 | -2% | -5% | 50µM* | -3
Cc1nc(N2CCCC2)c2c(C(=O)Nc3cccc(C)c3C)c(C)oc2n1 | 19% | · | -2% | -18% | 1%[57.1 µM] | ·
CCCn1c(SCC(=O)NC)nnc1C(C)C | 19% | 4 | 4% | -7% | 3% | 4
